The source of these data is PubChem BioAssay AID1347420 (Sanford-Burnham Center for Chemical Genomics, 2020).

In general, inhibition refers to the change of the read-out against control, counted positive when it falls.

The campaign covered roughly 1,300 compounds. About 980 (75%) were called active. About 4% were inconclusive and are not listed. Some of the results follow.

Sequence of Sulfhydryl oxidase 1 (Homo sapiens) (O00391 whole entry, looked up): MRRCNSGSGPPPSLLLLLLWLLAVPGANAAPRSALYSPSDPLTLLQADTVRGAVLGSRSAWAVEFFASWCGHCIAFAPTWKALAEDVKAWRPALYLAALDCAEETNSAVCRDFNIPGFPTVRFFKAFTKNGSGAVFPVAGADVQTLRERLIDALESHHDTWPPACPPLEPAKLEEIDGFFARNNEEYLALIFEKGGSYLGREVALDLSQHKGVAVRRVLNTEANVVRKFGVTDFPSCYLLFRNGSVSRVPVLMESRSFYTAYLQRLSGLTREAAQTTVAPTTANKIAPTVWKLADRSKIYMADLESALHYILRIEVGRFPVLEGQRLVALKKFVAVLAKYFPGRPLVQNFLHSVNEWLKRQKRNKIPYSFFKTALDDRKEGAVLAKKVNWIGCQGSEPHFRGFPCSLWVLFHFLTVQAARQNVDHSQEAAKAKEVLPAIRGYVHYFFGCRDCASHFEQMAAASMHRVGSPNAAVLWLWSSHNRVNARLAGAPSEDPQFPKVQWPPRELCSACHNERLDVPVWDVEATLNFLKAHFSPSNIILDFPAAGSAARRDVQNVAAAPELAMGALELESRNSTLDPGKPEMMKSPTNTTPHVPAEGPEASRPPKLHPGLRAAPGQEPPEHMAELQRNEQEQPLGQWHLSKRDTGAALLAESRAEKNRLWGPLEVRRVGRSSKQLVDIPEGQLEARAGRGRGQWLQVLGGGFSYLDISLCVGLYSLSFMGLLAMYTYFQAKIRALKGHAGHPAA

The assay addresses Sulfhydryl oxidase 1 (Homo sapiens) (UniProt O00391). In words: QSOX1 enzyme inhibitors, primary screen, biochemical, HyperBlu H2O2 luminescence, HTS (AID 1347420). Note: values above 100% were filed as inconclusive. The following applies: recombinant QSOX1, HyperBlu H2O2 luminescence; at 12.5 µM; hits give high values; active = any value above zero.
For the compound `NNc1nncc2ccccc12`, the inhibition was 92.6% (active). Turning to `CC(C)CC(NP(=O)(O)O[C@@H]1O[C@@H](C)[C@H](O)[C@@H](O)[C@H]1O)C(=O)NC(Cc1c[nH]c2ccccc12)C(=O)O` (stereo not given in full), the inhibition is 59.4% (active). For `CC(C)[C@@H]1CC[C@@H](C)C[C@@H]1P(=O)(c1ccccc1)c1ccccc1`, the inhibition was -5.2% (inactive).

For the compound `Cn1cnc2c(NCc3ccccc3)nc(NCCO)nc21`, the inhibition is 12.8% (active). Under `CCNc1nc2c(ncn2[C@H]2C[C@H](O)[C@@H](CO)O2)c(=O)[nH]1` stands -2.5% (inactive); under `S=C([S-])OC1CC2C[C+]1C1CCCC21` (stereo not given), 1.4% (active); under `CC(=O)Oc1cc(C(C)C)c(OCCN(C)C)cc1C`, 0.5% (active). On to `CNC(=O)[C@H]1O[C@@H](n2cnc3c(NCc4ccc(N)cc4)ncnc32)C(O)[C@H]1O` (stereo not given in full), for which the inhibition is 32.2% (active).

Regarding `CN(C)C/C=C(/c1ccc(Br)cc1)c1cccnc1`, the inhibition was -9.2% (inactive). In the case of `Cn1c(=O)c2c(nc(/C=C/c3cccc(Cl)c3)n2C)n(C)c1=O`, the inhibition was 8.5% (active).

With `CN1CCC(=C2c3ccccc3C=Cc3ccccc32)CC1`, the inhibition was -2.7% (inactive). Turning to `Clc1ccccc1C(c1ccccc1)(c1ccccc1)n1ccnc1`, the inhibition was -1.8% (inactive). The result for `Nc1cc(Cl)c(NC2=NCCN2)c(Cl)c1` reads 23.9% (active). Regarding `CC(C)Cc1ccc(C(C)C(=O)O)cc1` (stereo not given), the inhibition was -0.2% (inactive). Under `N#Cc1cc2nc(O)c(O)nc2cc1[N+](=O)[O-]` stands 69.8% (active); under `CC(C)NCC(O)COc1ccc(CC(N)=O)cc1` (stereo not given), 7.4% (active); under `O=C(O)c1cc([N+](=O)[O-])ccc1NCCCc1ccccc1`, 84.4% (active).

As for `CC[C@H](C)C(=O)O[C@H]1CCC=C2C=C[C@H](C)[C@H](CC[C@@H]3C[C@@H](O)CC(=O)O3)[C@H]21`, the inhibition was 8.8% (active).

For the compound `NCCCC(=O)O`, the inhibition is 25.9% (active). Under `NCCCCCCCCCCN` stands 12.8% (active); under `OCCN1CCN(CCCN2c3ccccc3C=Cc3ccccc32)CC1`, 47.2% (active); under `COc1ccc(NC(=O)c2ccc(-c3ccc(-c4noc(C)n4)cc3C)cc2)cc1N1CCN(C)CC1`, 3.7% (active). Take `COc1cc2nc(N3CCCN(C)CC3)nc(NC3CCN(Cc4ccccc4)CC3)c2cc1OC`: the inhibition is 5.4% (active). On to `CCCCCCCCCCCCCCSCC(=O)O`, for which the inhibition was 9.4% (active). In the case of `CC(C)C[C@H](NC(=O)C1OC1C(=O)O)C(=O)NCCCCN=C(N)N` (stereo not given in full), the inhibition is -7.9% (inactive). Consider `CCOC(=O)C(C)(C)Oc1ccc(Cl)cc1`, for which the inhibition is -1.7% (inactive). As for `CN(C)C(=O)/N=N/C(=O)N(C)C`, the inhibition was 13.5% (active). Turning to `O=[N+]([O-])c1cccc2cn[nH]c12`, the inhibition is 16.8% (active).

For `O=C(C1CCCCC1)N1CC(=O)N2CCc3ccccc3C2C1` (stereo not given), the inhibition is 8% (active). In the case of `COc1cc2nc(N3CCN(C(=O)c4ccco4)CC3)nc(N)c2cc1OC`, the inhibition is 5.9% (active). Consider `CNCCC(Oc1ccccc1OC)c1ccccc1` (stereo not given), for which the inhibition is 2.8% (active). The result for `CC(COc1ccccc1)N(CCCl)Cc1ccccc1` (stereo not given) reads -3.7% (inactive); that for `CN1CCN(c2nc3cc(C(F)(F)F)ccc3n3cccc23)CC1`, 12.2% (active); that for `NCCCNCCSP(=O)(O)O`, 7.6% (active). Take `N[C@@H](Cc1c[nH]c2ccc(O)cc12)C(=O)O`: the inhibition is 45.4% (active). The result for `CNCC(O)c1ccc(O)c(O)c1` (stereo not given) reads 39.2% (active); that for `CN=C(NC#N)NCCSCc1nc[nH]c1C`, 13.2% (active). Regarding `NC(=O)NO`, the inhibition is 11.4% (active). Under `CN(C)CCOC(=O)COc1ccc(Cl)cc1` stands 2.2% (active). Consider `O=C(O)C1CCNCC1`, for which the inhibition was 1.7% (active). Under `COc1ccc(Cl)cc1C(=O)NCCc1ccc(S(=O)(=O)NC(=O)NC2CCCCC2)cc1` stands 7.7% (active); under `Cc1ccccc1/C=C/C1=NCCN1`, -1.6% (inactive); under `Cn1ccnc1`, 9.1% (active).

Consider `CC(N)=O`, for which the inhibition is 37.1% (active).

`CN(C)CCC(c1ccc(Cl)cc1)c1ccccn1` (stereo not given): the inhibition was 6.9% (active). As to `NCCCNCCCCNCCCN`, the inhibition is 19.3% (active). With `Clc1ccc2c(c1)N=C(N1CCNCC1)c1ccccc1N2`, the inhibition is 69.5% (active). Take `O=Nc1ccc2oc(=O)ccc2c1`: the inhibition is 85% (active). The result for `Nc1ccc2c3c(cccc13)C(=O)NC2=O` reads 13.7% (active); that for `CC(CCc1ccccc1)NCC(O)c1ccc(O)c(C(N)=O)c1` (stereo not given), 12.9% (active); that for `O=C(CCc1ccc(O)cc1)c1c(O)cc(O)cc1O`, 35.5% (active). Consider `CN1C2CCCC1CC(NC(=O)c1nn(C)c3ccccc13)C2` (stereo not given), for which the inhibition is 8.4% (active). For the compound `O=C(O)C1=CCNCC1`, the inhibition was 0.2% (active). As to `N[C@@H](Cc1ccc(O)c(O)c1)C(=O)O`, the inhibition was 43.6% (active). Regarding `N=c1ccn2c(n1)OC1C(O)[C@@H](CO)O[C@H]12` (stereo not given in full), the inhibition is 6.1% (active).

Take `O=C(c1ccc2c(c1)OCCO2)N1CCCCC1`: the inhibition is 5.6% (active).

With `CCCN(CCC)CCc1cccc2c1CC(=O)N2`, the inhibition is -8.3% (inactive). For `NC(N)=NCCC[C@H](N)C(=O)O`, the inhibition was -5.3% (inactive).

For `NC(N)=NCc1cccc(I)c1`, the inhibition was 0.4% (active). In the case of `O=C(O)CCC(C(=O)O)N1C(=O)c2ccccc2C1=O` (stereo not given), the inhibition was -7.5% (inactive). The result for `O=c1[nH]c(=S)[nH]c(-c2ccccc2)c1Cc1c(O)ccc2ccccc12` reads 55.9% (active).

For `CN(C)c1nc(N)c(C(=O)N=C(N)N)nc1Cl`, the inhibition was 10.2% (active). As for `CN(C)CCN(Cc1cccs1)c1ccccn1`, the inhibition is 4.7% (active). On to `NC1(C(=O)O)CCc2cc(C(=O)O)ccc21` (stereo not given), for which the inhibition is 11.9% (active). Regarding `COCc1nc2c([nH]1)c(=O)n(C)c(=O)n2CC(C)C`, the inhibition is 3% (active).

On to `Cc1cn([C@H]2C[C@@H](N=[N+]=[N-])[C@@H](CO)O2)c(=O)[nH]c1=O`, for which the inhibition was 18.1% (active). The result for `COc1ccc2cc([C@H](C)C(=O)O)ccc2c1` reads -13.9% (inactive); that for `O=C(Nc1nc2ccccc2n1CCN1CCOCC1)c1cccc([N+](=O)[O-])c1`, -17.8% (inactive); that for `CCc1cccc2c3c([nH]c12)C(CC)(CC(=O)O)OCC3` (stereo not given), -6% (inactive). Regarding `O=C1CC2(CCCC2)CC(=O)N1CCCCN1CCN(c2ncccn2)CC1`, the inhibition is -6.6% (inactive). Regarding `CN(C)C(N)=NCCC[C@H](N)C(=O)O`, the inhibition was -1.4% (inactive). Take `O=C(O)Cc1c[nH]c2ccc(O)cc12`: the inhibition is 47.5% (active). Consider `N=c1nc(N2CCCCC2)cc(N)n1O`, for which the inhibition is 1.6% (active).

For the compound `Nc1ncnc2c1nc(Br)n2C1OC2COP(=O)(O)O[C@@H]2C1O` (stereo not given in full), the inhibition is 4.7% (active).

Take `CNC1(C)C2CCC(C2)C1(C)C` (stereo not given): the inhibition is -4.4% (inactive).
